KB-3-1 tox = kills parental KB-3-1 adenocarcinoma cells; KB-3-1 viability, CellTiter-Glo ATP luminescence, 72 h; 400,000 compounds, 1.4% hits; AID 1347075; Potency, µM (doses to about 46.1 µM), actives largely listed as cytotoxic; further: on the % scale 0 is the no-effect control and ±100 the full control effect; nearly all actives have a fitted effect of over 60% in size
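Multi-concentration cytotoxicity screen in KB-3-1 cells grown in DMEM lacking phenol red with 10% FBS. After 72 h at 37 °C with compound, ATP-dependent luminescence was recorded.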
HT1080-NT tox = kills 2HG-producing HT-1080-NT fibrosarcoma cells. HT-1080-NT fibrosarcoma viability, CellTiter-Glo ATP luminescence, 48 h. Potency, µM (highest dose often 46.1 µM), inactives show top-dose activity, negative = less viability, hits mostly cytotoxic. 360,000 compounds, 1.6% hits. AID 686970;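 further: NT is the 2HG producing partner of a matched IDH1 knockdown line; 0% = DMSO-treated cells and -100% = media-only wells without cells; nearly all actives have a fitted effect of over 55% in size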
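Viability by CellTiter-Glo luminescence after 48 h compound exposure at 37C of HT-1080-NT cells (750/well, RPMI, 5% FBS). % activity scaled between DMSO wells and medium-only wells, then curve-fitted and categorized by curve class.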
SW480 rerep = DNA re-replication induction in SW480 cells. SW480 DNA re-replication, Hoechst DNA content imaging, 48 h. Potency, µM (highest dose often 46.1 µM), for the others: at the highest dose re-replication activation, actives largely listed as activators. 340,000 compounds, 1.8% hits; further: % of control where 0% means no effect; nearly all actives have a fitted effect of over 55% in size
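Image-based DNA-content assay: after two days of treatment, nuclei were labelled with the DNA dye Hoechst and imaged, and hits were compounds raising the count of nuclei showing high fluorescence intensity.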
MCF10A rerep = induces DNA re-replication in MCF 10a normal breast cells | MCF 10A DNA re-replication, Hoechst nuclear intensity, 48 h | Potency, µM (doses to about 46.1 µM), for inactives: top-dose activity, positive = re-replication, most hits filed as activators | 350,000 compounds, 2.9% hits | AID 624296; further: % of control where 0% means no effect; nearly all actives have a fitted effect of over 50% in size
HT1080 IDH1KD tx = toxicity to HT-1080 IDH1 knockdown cells (counter line). Potency, µM (titrated, usually from 46.1 µM), inactives show at the top dose activity, negative = toxicity, hits mostly cytotoxic. 360,000 compounds, 2% hits. HT-1080 IDH1 knockdown viability, ATP luminescence, 48 h;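 further: 0% = DMSO wells and -100% = cell-free medium wells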
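Using the IDH1-knockdown HT-1080 line run in the same batch and compound series as the NT line, viability after 48 h at 37 °C was determined by CellTiter-Glo luminescence and expressed as % activity.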
KB-V1 cytotox = KB-V1 MDR subline cytotoxicity; KB-V1 MDR cells viability, CellTiter-Glo, 72 h; AID 1347076; Potency, µM (series often up to 46.1 µM), hits mostly cytotoxic; 400,000 compounds, 3.4% hits; further: on the % scale 0 is the no-effect control and ±100 the full control effect; nearly all actives have a fitted effect of over 60% in size
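KB-V1, DMEM (no phenol red) + 10% FBS; cpd pin-transferred, titration series; 72 h, 37 degrees C; CellTiter-Glo, luminescence. Data normalized, curve-fit.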
The depositor's hits bear a star; i = inactive; u = inconclusive; x = no result given; [ ] = remark or other dose. An excerpt weighted towards active compounds, which were near 7.9% of everything screened. The call rests on the fitted dose curve; in most records, active means well fitted curve in the direction sought with a large enough effect; inconclusive means small, poorly fitted or top-dose-only effect, or another doubt; inactive means no such curve, though single readings can be large; an effect the other way counts as inactive or inconclusive. Potency means the concentration at half of the fitted maximal effect.

SMILES	KB-3-1 tox	HT1080-NT tox	SW480 rerep	MCF10A rerep	HT1080 IDH1KD tx	KB-V1 cytotox
Cc1cc(C)c2c(N)c(C(=O)Nc3cccc(C)c3C)sc2n1	u	-12%	12µM*	16µM*	u	6.5µM*
Cc1sc2nc(SCC(=O)N3CCN(CCO)CC3)n(-c3ccccc3)c(=O)c2c1C	i	0%	0%	14%	14%[9.24 µM]	i
COc1ccc(N(CC(=O)Nc2cccc(C(=O)O)c2)S(=O)(=O)c2c(C)noc2C)cc1	i	-2%	1%	9%	1%	i
CCN(CC)CCNC(=O)c1cn(-c2ccccc2)nc1-c1cccs1	i	-22%	3%	-12%	-17%	i
CC(C)CN(CC(C)C)c1ccc(/C=N/n2cnnc2)cc1[N+](=O)[O-]	u	-14%	-8%	u	-1%	21µM*
c1ccc(C2[C@H]3CN(Cc4cccnc4)[C@H](c4ccccc4)C34CC2(c2ccccc2)C4)cc1 (stereo partly specified)	u	u	-3%	1%	u	i
O=C(CCSc1nnc(-c2ccco2)o1)Nc1ccc(F)cc1	i	0%	3%	16%	-2%	i
O=C(Nc1ccc(Cl)cc1C(=O)NCC1CCCO1)c1ccco1 (stereo unspecified)	u	1%	-3%	u	-1%	8.2µM*
Cc1ccc(N(Cc2ccccc2F)S(C)(=O)=O)c(C)c1	i	18%	-20%	-10%	1%	i
CCOc1ccc(C2C(C(=O)OC)=CN(C(C)c3ccccc3)C=C2C(=O)OC)cc1 (stereo unspecified)	i	2%	u	16µM*	0%	u
Cc1ccc2nc(NC(=O)C3CC3C)sc2c1 (stereo unspecified)	i	0%	-1%	12%	-3%	i
Cc1ccc(CCNC(=O)C2CCCN(S(=O)(=O)N3CC(C)CC(C)C3)C2)cc1 (stereo unspecified)	i	-1%	-5%	8%	6%	i
Cc1cc(Cl)ccc1N1C(=O)CC(NNC(=O)c2cccnc2)C1=O (stereo unspecified)	i	8%	2%	0%	7%	i
COc1ccc(CC(=O)NNC(=O)COc2ccc3ccccc3c2)cc1	i	9%	-4%	3%	6%	i
CC(C)CCNC(=O)C(c1ccco1)N(Cc1cccs1)C(=O)Cn1nnc2ccccc21 (stereo unspecified)	i	-1%	-5%	2%	5%	5.2µM*
CC1(C)Cc2c(C#N)c(NCCN3CCOCC3)nc(-c3ccccc3)c2CO1	i	-10%	7.3µM*	0%	10%	i
COc1ccc(-c2cn(Cc3ccc4ccccc4c3)nn2)cc1	i	20%	-16%	-21%	0%	i
CC(=O)Nc1ccc(OCCCN2CCC(C(O)(c3ccccc3)c3ccccc3)CC2)cc1	i	-24%	x	x	u	i
CNc1cccc2c1C(=O)c1ccccc1C2=O	i	-1%	-1%	-1%	-1%	u
CC(C)(C)S(=O)N1Cc2cc(C(=O)NCC(F)(F)F)nc(-c3cccc(-c4cccc(F)c4)c3)c2[C@@H]1CCO (stereo partly specified)	u	u	x	x	21µM*	u
Cc1ccccc1C(=O)N1CCN(c2ccc(NC(=O)c3cccc(OC(C)C)c3)cc2)CC1	x	0%	-3%	2%	11%	x
CCOC(=O)c1c(-c2ccc(OC)cc2)csc1/N=C/N(C)C	u	-1%	-4%	9%	-1%	23µM*
C=CCSC1=C(C#N)C(c2ccccc2Cl)C(C(=O)c2cccs2)C(O)(C(F)(F)F)N1 (stereo unspecified)	u	-11%	4%	u	-16%	16µM*
O=C(CNC(=O)c1cccc(S(=O)(=O)N2CCc3ccccc32)c1)Nc1ccccc1Br	i	-7%	6%	11%	-13%	9.2µM*
NC(=O)c1ccccc1OCC(=O)N1CCc2ccccc2C1	i	-3%	10µM*	2%	-3%	u
SMILES	KB-3-1 tox	HT1080-NT tox	SW480 rerep	MCF10A rerep	HT1080 IDH1KD tx	KB-V1 cytotox
CN1C[C@@H]2C(c3ccccc3)C3(c4ccc(C#N)cc4)CC2(C3)[C@H]1c1ccccc1 (stereo partly specified)	i	-8%	-18%	5.2µM*	0%	i
COc1ccc(C[C@H](N)C(=O)N[C@H]2[C@@H](O)[C@H](n3cnc4c(N(C)C)ncnc43)O[C@@H]2CO)cc1	0.41µM*	4%	u	u	11%	i
COc1ccc(NC(=O)c2sc3nc(N4CCOCC4)c4c(c3c2N)CCCC4)cc1	i	22%	x	x	15%	i
Cc1ccc(S(=O)(=O)N(C)C)cc1NC(=O)c1cc(-c2ccncc2)nc2ccccc12	u	-2%	u	-8%	-2%	i
CN(c1ccccc1)S(=O)(=O)c1cccc(C(=O)Nc2ccc(N3CCOCC3)cc2)c1	i	-11%	5%	u	-6%	i
CN(C)CCNc1nc(-c2ccccc2)c2c(c1C#N)CC(C)(C)OC2	i	-2%	2%	5%	0%	i
Fc1ccc(N2CCN(c3nc(-c4ccco4)cc(C(F)(F)F)n3)CC2)cc1	i	-25%	-9%	u	-24%	i
c1ccc(Nc2nc(Nc3ccccc3)nc(-n3cccn3)n2)cc1	u	x	x	x	x	i
CCOCCCn1c(=NC(C)=O)c(C#N)cc2c(=O)n3cccc(C)c3nc21	i	-1%	13µM*	u	3%	u
O=C(Nc1ccc2oc(Cc3ccc(Cl)cc3)nc2c1)c1cccnc1	i	u	16µM*	u	-12%	u
CCC1=C(CC2NCCc3ccccc32)CC2c3cc(OC)c(OC)cc3CCN2C1 (stereo unspecified)	6.5µM*	u	u	u	6.5µM*	u
CCOC(=O)/C=C/C(=O)N1CCN(C(=O)/C=C/C(=O)OCC)CC1	i	-9%	u	15µM*	-24%	i
COc1ccc(/C=C2\SC(=S)N(CCCC(=O)N3CCOCC3)C2=O)cc1OC	u	-1%	4%	5%	-7%	u
CN(C)S(=O)(=O)c1cccc(NC(=O)c2cncc(Br)c2)c1	i	6%	-12%	u	20%	15µM*
CCOC(=O)C(CC)/C(C)=N\NC(=O)c1ccccc1O (stereo unspecified)	u	u	u	u	16µM*	2.1µM*
Cc1cc(/C=C(\C#N)C(=O)NCCc2c[nH]c3ccccc23)c(C)n1C	i	-1%	4%	11%	-14%	i

Compound activity: PubChem BioAssay, National Center for Advancing Translational Sciences (NCATS)
